SMILES strings stand for the structures. Out of some 280,000 compounds screened, about 100 (0.036%) were called active. Roughly 11% stayed inconclusive and do not appear here. The call rests on the fitted dose curve; in most records, active means well fitted inhibition curve with a large enough effect in the signal ratio, with a control signal flat (not every such curve was filed as active); inconclusive means small, poorly fitted or top-dose-only effect, or effect the other way, or a change in a side signal; inactive means no such curve, though single readings can be large or run the other way; the % refers to the signal ratio. The sample as a whole holds a higher share of actives than the screen did.

Sequence of Muscleblind-like protein 1 (Homo sapiens) (Q9NR56 whole entry, looked up): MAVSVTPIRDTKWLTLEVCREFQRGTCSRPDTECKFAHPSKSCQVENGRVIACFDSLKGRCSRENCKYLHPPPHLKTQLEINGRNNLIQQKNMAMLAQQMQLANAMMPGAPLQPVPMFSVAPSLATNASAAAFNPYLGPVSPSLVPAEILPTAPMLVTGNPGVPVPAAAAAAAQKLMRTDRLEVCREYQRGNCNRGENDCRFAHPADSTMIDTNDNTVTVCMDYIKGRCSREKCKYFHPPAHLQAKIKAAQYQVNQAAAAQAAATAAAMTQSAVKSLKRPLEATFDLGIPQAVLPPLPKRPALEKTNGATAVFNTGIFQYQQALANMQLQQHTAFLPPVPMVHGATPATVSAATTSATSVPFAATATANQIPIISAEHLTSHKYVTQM

For this assay, the target named is Muscleblind-like protein 1 (Homo sapiens) (UniProt Q9NR56). Description: qHTS Assay for Inhibitors of MBNL1-poly(CUG) RNA binding. To be noted: TR-FRET MBNL1-His/biotin-(CUG)12 binding, 665/545 ratio; series mostly up to 57.5 µM. The source says:
NIH Chemical Genomics Center [NCGC] NIH Molecular Libraries Probe Production Centers Network [MLPCN] MLPCN Grant: R03 MH087421-01 Assay Submitter (PI): Charles Thornton NCGC Assay Overview: Expanded CTG repeats in the 3' untranslated region of the DM protein kinase (DMPK) gene causes type I myotonic dystrophy (DM1). DM1 is a multi-systemic disease with a prevalence of 1/7000. Clinical features include myotonia, progressive muscle weakness and wasting, cardiac arrhythmia, insulin resistance, hypersomnolence, cataracts, and other symptoms. The pathogenic effect of expanded CTG repeats stems from deleterious effects of the mutant transcript. CUGexp mRNA accumulates in nuclear foci and sequesters proteins of the muscleblind family, of which MBNL1 is the most common family member in skeletal muscles. The binding interaction between MBNL1 and CUGexp tracts leads to deregulation of alternative splicing and is therefore a key molecular step in the pathogenesis of DM1. To target this binding interaction, we optimized a protein-RNA binding assay in 1536-well format for identification of small molecule inhibitors of biotinylated (CUG)12 and his-tagged MBNL1 binding. Protein-RNA complex of MBNL1-His and Biotin-(CUG)12 captures the detection reagents terbium-labeled anti-His antibody and streptavidin conjugated XL665. This brings the terbium label within close proximity to XL665 to allow time-resolved fluorescence resonance energy transfer (TR-FRET). Inhibitors of MBNL1-(CUG)12 binding will disrupt TR-FRET.
NCGC Assay Protocol Summary: This is a TR-FRET binding assay with MBNL1-His and Biotin-(CUG)12 RNA. The assay uses a ratiometric measurement. In the presence of MBNL1-(CUG)12 complex, the excitation energy is transferred to the XL665 acceptor label, causing emission at 665nm, while the 545nm donor signal […]. Data were normalized to the controls for basal activity (buffer only) and 100% activity (with MBNL1-(CUG)12). […] The final titration was 92 nM to 58 uM. (3) Add 1 ul of terbium labeled anti-His antibody (0.055 ng/ul final concentration) (4) Add 1 ul of streptavidin-XL665 (5 nM final concentration) (5) Incubate 60 min at room temperature (6) Detect the assay plate in a EnVision plate reader (PerkinElmer) with Ex=340 nm, Em1=665 nm and Em2=545 nm. Keywords: mytonic dystrophy type I, DM1, muscleblind like 1, MBNL1, CUG expansion, protein-RNA binding inhibitor, high throughput screening, MLSMR, MLSCN, NIH Roadmap, qHTS and NCGC
On to `Cc1cc(=O)n2[nH]c(-c3cccc(Cl)c3)cc2n1`, for which the activity change, negative = inhibition result is “inactive”.

For `CCNC(=O)N1CCCC(C(=O)c2ccc(-c3ccccc3)cc2)C1` (stereo unspecified), the activity change, negative = inhibition result is “inactive”.

As for `COC(=O)c1cc(S(=O)(=O)Nc2ccc(C)c(F)c2)c[nH]1`, the activity change, negative = inhibition result was “inactive”.

`COc1ccc(C(=O)NC2CCN(C(=O)Nc3ccc(F)cc3)CC2)cc1`: the activity change, negative = inhibition result was “inactive”.

In the case of `CC(=O)N1CCC(C(=O)OCc2ccc(Cl)cc2)(c2ccccc2)CC1`, the activity change, negative = inhibition result is “inactive”.

For `O=C(C1CCCN(S(=O)(=O)c2ccccc2)C1)N1CCN(c2ccc(F)cc2)CC1` (stereo unspecified), the activity change, negative = inhibition result was “inactive”.

For the molecule `Cc1nc2nc(SCC(=O)Nc3cccc(F)c3)[nH]c2cc1Br`, the activity change, negative = inhibition result is “inactive”.

Consider `CCN(CC(=O)Nc1ccc(C)c(S(=O)(=O)N(C)C)c1)Cc1ccccc1`, for which the activity change, negative = inhibition result was “inactive”.

As to `CC(=O)c1cccc(NC(=O)CN2C(=O)c3cccnc3Oc3ccc(Cl)cc32)c1`, the activity change, negative = inhibition entry is “inactive”.

Turning to `CC1C(=O)Nc2ccc(S(=O)(=O)N3CCN(c4ccccc4F)CC3)cc2NC1=O` (stereo unspecified), the activity change, negative = inhibition entry was “inactive”.

In the case of `CN(CC1CCCN(CCc2cccc(C(F)(F)F)c2)C1)C(=O)c1ccc2nc[nH]c2c1` (stereo unspecified), the activity change, negative = inhibition result was “inactive”.

Regarding `CCOC(=O)N1CCN(Cc2nc3cc(NC(=O)CC)ccc3n2CC)CC1`, the activity change, negative = inhibition entry is “inactive”.

Take `FC(F)(F)c1nnc2c3ccccc3c(Cl)nn12`: the activity change, negative = inhibition entry is “inactive”.

In the case of `Cc1cc2oc(=O)cc(CN(C)Cc3ccc(OC(F)F)cc3)c2cc1Cl`, the activity change, negative = inhibition entry is “inactive”.

In the case of `COc1cc(/C=C/C(=O)N2CCc3ccccc3C2)cc(OC)c1OC`, the activity change, negative = inhibition result is “inactive”.

As to `CCN1CCN(c2sc(S(C)(=O)=O)nc2S(=O)(=O)c2ccc(Cl)cc2)CC1`, the activity change, negative = inhibition result was “inactive”.

With `CN(Cc1ccccc1)C(=O)c1ccc(COc2ccccc2)cc1`, the activity change, negative = inhibition entry was “inactive”.

As for `CN(C(=O)CN1C(=O)/C(=C/c2ccc(Cl)cc2)SC1=S)C1CCS(=O)(=O)C1` (stereo unspecified), the activity change, negative = inhibition entry was “inactive”.

Take `OC(CNCCc1ccc(Cl)cc1Cl)COc1ccccc1` (stereo unspecified): the activity change, negative = inhibition entry was “inactive”.

As for `COc1cccc(C2CC(c3cccs3)=NN2C(=O)CSC2=NCCS2)c1OC` (stereo unspecified), the activity change, negative = inhibition result was “inactive”.

`COc1cnc(-c2ccccn2)nc1Oc1ccc(C(C)(C)C)cc1`: the activity change, negative = inhibition result is “inactive”.

For `COc1ccc(-c2nc3ccccc3c(=O)n2CCc2ccc(O)cc2)cc1`, the activity change, negative = inhibition entry was “inactive”.

Consider `O=C(c1ccccc1F)N(Cc1ccccc1)Cc1ccccc1`, for which the activity change, negative = inhibition result was “inactive”.

With `Cc1ccccc1NC(=S)NC(=O)Cc1ccc(Cl)cc1`, the activity change, negative = inhibition result was “inactive”.

Turning to `COc1ccc(-c2nn(-c3ccccc3)cc2/C=C2/SC(=S)N(CCCC(=O)O)C2=O)c(C)c1`, the activity change, negative = inhibition result was “inactive”.

Regarding `C=CCSc1nnc(N2C(=O)C(O)=C(C(=O)c3ccco3)C2c2ccc(F)cc2)s1` (stereo unspecified), the activity change, negative = inhibition entry was “inactive”.

Take `COc1ccc2c(C)c(CCC(=O)NC3CC3)c(=O)oc2c1C`: the activity change, negative = inhibition result was “inactive”.

With `CC(=O)c1cc2c(cc1NC(=O)Cn1nc(-c3ccc(F)cc3)ccc1=O)OCO2`, the activity change, negative = inhibition entry is “inactive”.

Consider `CCc1ccccc1N(CC(=O)NCC1CCCO1)C(=O)CCC(=O)Nc1nccs1` (stereo unspecified), for which the activity change, negative = inhibition result is “inactive”.

For `COc1ccc(COC(=O)c2ccc(Cl)c(S(=O)(=O)N3CCOCC3)c2)cc1F`, the activity change, negative = inhibition result was “inactive”.

On to `COc1ccc(OC)c(NC(=O)CN(C)CCOc2ccc(Br)cc2)c1`, for which the activity change, negative = inhibition entry is “inactive”.

With `Cc1cc(CN(C)C(=O)c2cc(COc3ccc(C)c(C)c3)on2)n[nH]1`, the activity change, negative = inhibition entry is “inactive”.

With `Cc1sc2ncn(CC(=O)NCCCC(=O)N3CCN(c4ccccc4F)CC3)c(=O)c2c1C`, the activity change, negative = inhibition result was “inactive”.

Regarding `Cc1ccc(-n2nc3c(=O)n(C(C)C(=O)NCc4ccc5c(c4)OCO5)nc(C)c3c2C)cc1` (stereo unspecified), the activity change, negative = inhibition result is “inactive”.

In the case of `Cc1cnc(C)c(N2CCN(C(=O)C3CCC(=O)N(CCc4cccc(F)c4)C3)CC2)n1` (stereo unspecified), the activity change, negative = inhibition entry was “inactive”.

Regarding `Cc1cc(=O)oc2c3c(cc(OCC(=O)NCc4ccccn4)c12)OC(C)(C)CC3`, the activity change, negative = inhibition result is “inactive”.

With `CCCCC(=O)Nc1ccccc1N1CCN(c2ccc(F)cc2)CC1`, the activity change, negative = inhibition result was “inactive”.

Turning to `COc1cc(CCC(=O)N2CCN(c3ccccc3Cl)CC2)cc(OC)c1OC`, the activity change, negative = inhibition result is “inactive”.

`CCC(C(=O)OC)n1cnc2scc(-c3ccc(C)cc3)c2c1=O` (stereo unspecified): the activity change, negative = inhibition entry is “inactive”.

As to `CC(C)C[C@@H](COc1ccccc1)N1CCN(CC(C)C)CCC1=O`, the activity change, negative = inhibition result is “inactive”.

With `CSc1ccc(S(=O)(=O)N2CCC(C(=O)NCCc3ccccc3)CC2)cc1`, the activity change, negative = inhibition result was “inactive”.

The values are drawn from PubChem BioAssay AID2675 (National Center for Advancing Translational Sciences (NCATS), 2010).
